Screen size: about 94,000 compounds; about 410 (0.44%) were called active. The sample holds actives, similar compounds and a random draw of the others, so the mix is not that of the screen. A number with no mark means an inactive call.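 How the source made its calls: active means inhibition above about 30% together with a positive call from visual inspection of the well image (limit read from the data); inconclusive means inhibition above a set limit but visual check negative; inactive means inhibition not above a set limit, visual check negative.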

A short description of this assay: inhibitors of IL-1B driven NFkB p65 nuclear import, primary screen, imaging, HUVEC, IL-1B stimulus, high-content imaging (AID 796).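 Further: nuclear over cytoplasmic p65 intensity ratio measured by imaging; 0% = IL-1B stimulated DMSO wells and 100% = unstimulated DMSO wells.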 The settings on record: HUVEC IL-1B NFkB p65 nuclear translocation imaging; at 2 µM; hits give high values.
Consider `COc1ccc(S(=O)(=O)N2CCOCC2)c(C)c1C`, for which the inhibition was -1.9%.
As for `CC1(C)CC(=O)C=C(NCCN2CCNCC2)C1`, the figure is -15.8%; as for `COc1cc(C(=S)N2CCOCC2)cc(OC)c1OC(=O)c1cc([N+](=O)[O-])cc([N+](=O)[O-])c1`, 2.4%; as for `CN(NC(=O)c1ccccc1)c1nc2ccccc2nc1C(F)(F)F`, 12.5%.
`COc1ccc(C(=O)Oc2cc(/C=N/NS(=O)(=O)c3ccc(C)cc3)ccc2OC)cc1`: the inhibition was -13.4%.
As to `O=C(COc1ccc(Cl)cc1)NCCC1=CCCCC1`, the inhibition was 1.3%.
As for `O=S(=O)(c1ccc(Br)cc1)n1ccc2ccccc21`, the figure is 5.3%; as for `COc1cc(/C=N/Nc2nn3cnnc3c3ccccc23)cc(OC)c1OC`, -1.1%; as for `COc1ccc(Cc2nnc(SCC(=O)c3cccc([N+](=O)[O-])c3)n2C)cc1`, -8.8%.
Turning to `N/C(=N\OC(=O)c1cc(-c2ccccc2)nc2ccccc12)c1ccncc1`, the inhibition is 8%.
In the case of `CC(C)NC(=O)C(=O)N/N=C/c1ccco1` it was -6.9%.
As for `CCOC(=O)/C(C#N)=C\c1c(C)cc(C)c(COC(C)=O)c1C`, the figure is 8.2%; as for `C=CCOc1ccc(Cl)cc1CNCCCN1CCOCC1`, 5.6%; as for `CC1(C)CC(=O)C=C(NCCCN2CCCC2=O)C1`, 99.7% (active).
In the case of `CC(C)C(=O)NC(=S)Nc1ccccc1F` it was 1.1%; in that of `O=C(CSCc1c(F)cccc1Cl)NCC1CCCO1` (configuration not stated), -1.4%.
`COC(CNC(=O)Cn1ncc2ccsc2c1=O)OC`: the inhibition was -11.2%.
Turning to `O=S(=O)(c1cnccc1N1CCN(/N=C/c2ccc(Br)cc2)CC1)N1CCCCC1`, the inhibition is -15.8%.
As for `COc1cc(C(=O)NC(=S)NCc2ccco2)cc(OC)c1OC`, the figure is -3.4%.
`COc1ccc(/C=C(/NC(=O)c2ccc(C)cc2)c2nc3ccccc3[nH]2)cc1OC`: the inhibition was -9.9%.
For `COc1cc(C(=O)N2CCN(C/C=C/c3ccccc3)CC2)cc(OC)c1C`, the inhibition was -3.7%.
Consider `CN(C(=O)CSc1nc(C2CC2)nc2ccccc12)c1nc(-c2ccccc2)cs1`, for which the inhibition is 6.8%.
For `CCOC(=O)COc1cc(OCC(=O)OCC)c2c(=O)cc(-c3ccccc3)oc2c1`, the inhibition is 5.4%.
In the case of `CC(=O)Nc1ccc(N2C(=O)C3C4CC(=O)C(c5ccccc54)C3C2=O)cc1` (configuration not stated), the inhibition is 4.6%.
As for `O=C(COc1ccc(/C=N/NS(=O)(=O)c2ccccc2)cc1)NCCc1ccccc1`, the figure is 3.5%; as for `Cc1ccccc1NC(=O)C(C)c1ccc(-c2ccccc2)c(F)c1` (configuration not stated), -13%.
`CCCCNc1ccc(C(=O)Nc2cccc(C)n2)cc1[N+](=O)[O-]`: the inhibition was -3.1%.

One may read the inhibition as the drop in the measured response relative to a control, in per cent.

Values taken from PubChem BioAssay AID796 (Columbia University Molecular Screening Center, 2007).
